According to PubChem BioAssay AID2732 (Emory University Molecular Libraries Screening Center, 2010):
Among all 220,000 compounds or so, about 8,200 (3.7%) were called active.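 Rule for the calls: active = compounds that reduced the stress-induced luciferase reporter signal by more than about 70% of percent inhibition (limit read from the data); inactive = the rest.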 This excerpt belongs to a sample that is enriched for actives.

experiment: inhibitors of CHOP promoter induction, primary screen, cell-based, unfolded protein response, luciferase reporter (AID 2732); conditions: CHO-K1 CHOP-promoter luciferase, tunicamycin-induced, 15-18 h; at 10 µM; active compounds read high;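 note: 0% = tunicamycin plus vehicle and 100% = wells without tunicamycin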

| SMILES | inhibition |
| --- | --- |
| CCN(CC(=O)Nc1cccc(S(N)(=O)=O)c1)Cc1nc2ccccc2c(=O)[nH]1 | -6.72% (inactive) |
| CCCc1nc2oc3c(=O)[nH]cnc3c2c2c1COC(C)(C)C2 | -14.7% (inactive) |
| Fc1ccc(Nc2nnns2)cc1 | 3.88% (inactive) |
| Cc1ccc(NC(=O)C(=O)NCc2ccc(/C=N/NC(=O)c3c(C)nc4cc(C)ccn34)o2)cc1 | 78.9% (active) |
| COc1cc(/C=N/O)ccc1OCc1ccc([N+](=O)[O-])cc1 | 2.17% (inactive) |
| CCN(CC)CC(=O)c1c[nH]c2ccc(OC)cc12 | -4.19% (inactive) |
| COCCN(CCOC)S(=O)(=O)c1ccc(C(=O)Nc2nc3c(s2)CCc2ccccc2-3)cc1 | 82.3% (active) |
| O=C(Cc1ccc(Cl)c(Cl)c1)Nc1ccc(SC(F)F)cc1 | 88% (active) |
| O=C(CSc1ncn[nH]1)Nc1nc(-c2cccc([N+](=O)[O-])c2)cs1 | 7.63% (inactive) |
| Cc1ccc(Cc2cnc(NC(=O)/C(C#N)=C/c3ccc(-c4cccc([N+](=O)[O-])c4)o3)s2)cc1 | 93.4% (active) |
| CC1(C)CC(=O)C=C(Nc2ccccc2)C1 | 5.42% (inactive) |
| Cc1cccc(-c2noc(-c3ccc(F)cc3)n2)c1 | 12% (inactive) |
| CCCNC(=O)c1c(N)n(-c2ccc(S(N)(=O)=O)cc2)c2nc3ccccc3nc12 | -1.19% (inactive) |
| CSc1nc(C)nc2c1c(=O)n(C)c(=O)n2C | 11.2% (inactive) |
| O=C(COC(=O)/C=C/c1ccc2c(c1)OCO2)NC1CCS(=O)(=O)C1 (stereo not given) | 17.7% (inactive) |
| Cc1cc(C)nc(Nc2cc([N+](=O)[O-])ccc2C)n1 | 0.9% (inactive) |
| CCOC(=O)/C(C#N)=C/c1ccc(OCC(=O)Nc2ccccc2)c(OC)c1 | 77.3% (active) |
| Cc1ccc(C2=NN(C)c3nc4ccccc4n3C2)cc1 | 86.3% (active) |
| CC(C)(C)Oc1ncc(Br)c(OC(C)(C)C)n1 | 23.2% (inactive) |
| COc1ccc(CCn2c(NN=C3CCCC3)nc3c2c(=O)[nH]c(=O)n3C)cc1 | -6.27% (inactive) |

| SMILES | inhibition |
| --- | --- |
| CCOC(=O)CN(C(=O)COc1nc(-c2ccccc2)cc(C)c1C#N)c1ccc(F)cc1 | 5.71% (inactive) |
| N#Cc1c(NCCO)ccc([N+](=O)[O-])c1NCCO | 14.8% (inactive) |
| Cc1ccc(-c2noc(CSc3nnc(-c4ccccc4)n3C)n2)cc1 | 66.5% (inactive) |
| Cc1c(C#N)c(NC(=O)c2ccccc2)n(Cc2ccccc2)c1C | -4.55% (inactive) |
| CC(NC(=O)C(=O)Nc1nccs1)c1ccccc1 (stereo not given) | 24.1% (inactive) |
| COc1ccc(/C=N/NS(=O)(=O)c2ccc(NC(C)=O)cc2)cc1 | 1.32% (inactive) |
| Nc1nc(Nc2ccccc2)nc(NCCO)c1[N+](=O)[O-] | -4.79% (inactive) |
| Cc1coc2cc3oc(=O)c(CCC(=O)O)c(C)c3cc12 | -3.28% (inactive) |
| CCn1c2ccccc2c2cc(NC(=S)N3CCOCC3)ccc21 | 30.3% (inactive) |
| CCCCOC(=O)c1[nH]c(C)c(C(=O)OC)c1C | -2.34% (inactive) |
| COc1cc(OC)c2ccc(=O)oc2c1C(CCN1CCN(c2ccccc2)CC1)c1ccc2c(c1)OCO2 (stereo not given) | 6.77% (inactive) |
| O=C(c1[nH]ncc1-c1ccc(Cl)cc1)C1CO1 (stereo not given) | -97.8% (inactive) |
| COc1cc(C(F)(F)F)nc2c(Br)c(C(C)(C)C)nn12 | 15% (inactive) |
| CC(=O)Nc1cccc([N+](=O)[O-])c1 | 13.9% (inactive) |
| CC1CC2=C(CC1/C=N/NC(N)=S)C(C)(C)CCC2 (stereo not given) | 89.8% (active) |
| Cc1cccc(N(CC(=O)N=Nc2c(O)[nH]c3ccccc23)S(C)(=O)=O)c1C | 27% (inactive) |
| O=c1cc(CCl)nc2scc(-c3ccccc3)n12 | -35.4% (inactive) |
| Cc1ccc(S(=O)(=O)NC(=O)N2CCCN(Cc3ccc(F)cc3)CC2)cc1 | 9.07% (inactive) |
| Cc1ccc(C)c(SCc2nc3sc(C(=O)O)c(C)c3c(=O)[nH]2)c1 | 5.2% (inactive) |
| CCN(CC)c1ccc(NC(=O)C2CCC(CNc3c(N4CCCC4)c(=O)c3=O)CC2)c(C)c1 (stereo not given) | -9.36% (inactive) |

| SMILES | inhibition |
| --- | --- |
| CCOC(=O)c1ccn(-c2nc(-c3ccco3)cc(C(F)(F)F)n2)n1 | 7.61% (inactive) |
| CCNc1nc(Oc2ccc(C(=O)OC)cc2)nc(N2CCOCC2)n1 | -6.61% (inactive) |
| CCN(CC)S(=O)(=O)c1ccc(C)c(NC(=O)COc2ccc(Br)cc2Cl)c1 | 88% (active) |
| CCOC(=O)c1c(NC(=S)Nc2ccccc2C)sc2c1CCC2 | 34.1% (inactive) |
| c1ccc(CC2CCN(c3nc4ccccc4n4cnnc34)CC2)cc1 | 76.1% (active) |
| Nc1cccc(S(=O)(=O)Nc2ccc(SC(F)F)cc2)c1 | 6.78% (inactive) |
| Cn1c(Cc2cccc3ccccc23)nnc1SCC(=O)N1CCN(c2cccc(Cl)c2)CC1 | 78.6% (active) |
| S=c1[nH]nc(-c2ccncc2)n1/N=C/c1ccccc1Cl | 9.19% (inactive) |
| O=C(Nc1ccccc1N1CCN(C(=O)c2ccccc2)CC1)c1ccc2c(c1)OCO2 | 40% (inactive) |
| O=C(Nc1ccc(N2CCN(C(=O)c3ccccc3)CC2)c(Cl)c1)c1ncn[nH]1 | 37.5% (inactive) |
| Cc1nc(COc2cccc(Cl)c2)sc1C(=O)/C=C/N(C)C | -1.3% (inactive) |
| O=C(NC(=S)Nc1ccc2oc(=O)ccc2c1)c1ccc(-c2cccc(Cl)c2Cl)o1 | 80.2% (active) |
| CO/N=C(/CS(=O)(=O)c1ccc(Br)cc1)c1ccc(OC)cc1 | 83% (active) |
| O=S(=O)([N-]c1nc2ccccc2nc1-[n+]1ccc(Cc2ccccc2)cc1)c1ccc(Br)s1 | 21.4% (inactive) |
| Cc1[nH]n(-c2ccccc2)c(=O)c1N=Nc1ccccc1C(=O)N1CCCCC1 | 59.1% (inactive) |
| C=CCC1(C#N)C(=S)NC(C)=C(C(=O)OCC)C1c1ccccc1 (stereo not given) | 8.99% (inactive) |
| O=[N+]([O-])c1cc(Br)c(O)c(/C=N/Nc2nc3ccccc3s2)c1 | 17.5% (inactive) |
| O=C(NNc1cc(Cl)cc(Cl)c1)c1c(F)cccc1Cl | 30.1% (inactive) |
| CC(C)(C)C1C/C(=C/c2ccco2)C(=O)/C(=C/c2ccco2)C1 (stereo not given) | 108% (active) |
| O=C(Nc1ccnc(-c2ccncc2)n1)c1cccs1 | 10.6% (inactive) |
